{"source": "PubChem BioAssay (NCATS)", "note": "Inconclusive results are not listed. Entries that show only a call come without a potency. Active and inactive are the calls of the source. The call rests on the fitted dose curve; in most records, active means well fitted inhibition curve with a large enough effect; inconclusive means small, poorly fitted or top-dose-only effect; inactive means flat fitted curve, though single readings scatter. Bridge positions count the residues as written; N and C are the ends. Square brackets hold non-standard residues; d marks the D form. Peptide text beside a SMILES is read from it. * marks the point of attachment. Ileψ(thiazoline)Cys = CC[C@H](C)[C@H](N)C1=N[C@H](C(=O)*)CS1; d(aIle) = CC[C@H](C)[C@@H](N)C(=O)O; dOrn = NCCC[C@@H](N)C(=O)O"}
{"test_system": "CP201", "experiment": "qHTS profiling for inhibitors of Plasmodium falciparum proliferation (AID 504749); further: nearly all actives have a fitted effect of over 60% in size; further: potency means the concentration at half of the fitted maximal effect", "conditions": "P. falciparum in erythrocytes, SYBR Green DNA, 72 h; series mostly up to 12.8 µM", "procedure,_shortened": "(§1)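 Infected RBCs, 0.3% parasitemia/2.5% Hct final; cpd 72 h, 37 C, 5% CO2; lysis buffer with saponin/triton/SYBR Green I, o/n RT dark; FI 485/535; norm. to artemisinin (0.29 uM) and DMSO.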"}
{"smiles": "C[C@@H]1C[C@H]2[C@@H]3C[C@H](F)C4=CC(=O)C=C[C@@]4(C)[C@]3(F)[C@H](O)C[C@]2(C)[C@@]1(O)C(=O)CO", "Potency": "inactive"}
{"smiles": "C[C@H](O)Cn1cnc2c1c(=O)n(C)c(=O)n2C", "Potency": "inactive"}
{"smiles": "CCCCC[C@H](O)/C=C\\[C@@H]1[C@H](O)CC(=O)[C@@H]1CCCCCCC(=O)O", "Potency": "inactive"}
{"smiles": "CC(=C(CCOP(=O)(O)O)SC(=O)c1ccccc1)N(C=O)Cc1cnc(C)nc1N", "Potency": "inactive"}
{"smiles": "NC[C@@H]1O[C@@H](O[C@H]2[C@H](O)[C@H](O[C@@H]3O[C@H](CO)[C@@H](O)[C@H](N)[C@@H]3O)[C@@H](N)C[C@H]2N)[C@H](N)C[C@@H]1O", "Potency": "inactive"}
{"smiles": "CCc1c(C)[nH]c2c1C(=O)[C@H](CN1CCOCC1)CC2", "Potency": "inactive"}
{"smiles": "C=C1c2c(Cl)ccc(O)c2C(O)=C2C(=O)[C@@]3(O)C(O)=C(C(N)=O)C(=O)[C@@H](N(C)C)[C@@H]3[C@@H](O)[C@H]12", "Potency": "inactive"}
{"smiles": "CCC(=O)OCC(=O)[C@@]1(OC(=O)CC)[C@H](C)C[C@@H]2[C@@H]3[C@H]([C@@H](O)C[C@@]21C)[C@]1(C)C=CC(=O)C=C1C[C@@H]3Cl", "Potency": "inactive"}
{"smiles": "CC[C@H](C)[C@H](N)C1=N[C@H](C(=O)N[C@@H](CC(C)C)C(=O)N[C@@H](CCC(=O)O)C(=O)N[C@@H](C(=O)N[C@H]2CCCCNC(=O)[C@@H](CC(N)=O)NC(=O)[C@@H](CC(=O)O)NC(=O)[C@@H](Cc3cnc[nH]3)NC(=O)[C@@H](Cc3ccccc3)NC(=O)[C@@H]([C@@H](C)CC)NC(=O)[C@@H](CCCN)NC2=O)[C@@H](C)CC)CS1", "note": "({Ileψ(thiazoline)Cys}-LE[d(aIle)]K[dOrn][d(aIle)][dF][dH][dD][dN]; lactam 4-C)", "Potency": "inactive"}
{"smiles": "O=C(N/N=C\\c1ccc([N+](=O)[O-])o1)c1ccc(O)cc1", "Potency": "5.73 µM (active)"}
{"smiles": "C[C@@H](CNC1CCCCC1)OC(=O)c1ccccc1", "Potency": "inactive"}
{"smiles": "CCOC(=O)O[C@@H](C)OC(=O)[C@@H]1N2C(=O)[C@@H](NC(=O)[C@@H](N)c3ccccc3)[C@H]2SC1(C)C", "Potency": "inactive"}
{"smiles": "Cc1cccc(CN2CCN([C@@H](c3ccccc3)c3ccc(Cl)cc3)CC2)c1", "Potency": "inactive"}
{"smiles": "Cc1ccsc1/C=C\\C1=NCCCN1C", "Potency": "inactive"}
{"smiles": "O=C(O)COCCN1CCN([C@@H](c2ccccc2)c2ccc(Cl)cc2)CC1", "Potency": "inactive"}
{"smiles": "C#C[C@]1(O)CC[C@@H]2[C@H]3CCC4=CCCC[C@@H]4[C@@H]3CC[C@@]21C", "Potency": "inactive"}
{"smiles": "CC1(C)[C@@H](OC(=O)CCC(=O)O)CC[C@@]2(C)[C@H]1CC[C@@]1(C)[C@H]2C(=O)C=C2[C@H]3C[C@](C)(C(=O)O)CC[C@]3(C)CC[C@@]21C", "Potency": "inactive"}
{"smiles": "C[C@H](CCC(=O)O)[C@H]1CC[C@@H]2[C@@H]3[C@@H](O)C[C@H]4C[C@@H](O)CC[C@@]4(C)[C@H]3CC[C@@]21C", "Potency": "inactive"}
{"smiles": "CN1CCO[C@H](c2ccccc2)c2ccccc2C1", "Potency": "inactive"}
{"test_system": "CP203", "experiment": "qHTS profiling for inhibitors of Plasmodium falciparum proliferation (AID 504749); further: nearly all actives have a fitted effect of over 60% in size; further: potency means the concentration at half of the fitted maximal effect", "conditions": "P. falciparum in erythrocytes, SYBR Green DNA, 72 h; series mostly up to 12.8 µM", "procedure,_shortened": "as §1"}
{"smiles": "C[C@@H]1C[C@H]2[C@@H]3C[C@H](F)C4=CC(=O)C=C[C@@]4(C)[C@]3(F)[C@H](O)C[C@]2(C)[C@@]1(O)C(=O)CO", "Potency": "inactive"}
{"smiles": "C[C@H](O)Cn1cnc2c1c(=O)n(C)c(=O)n2C", "Potency": "inactive"}
{"smiles": "CCCCC[C@H](O)/C=C\\[C@@H]1[C@H](O)CC(=O)[C@@H]1CCCCCCC(=O)O", "Potency": "inactive"}
{"smiles": "CC(=C(CCOP(=O)(O)O)SC(=O)c1ccccc1)N(C=O)Cc1cnc(C)nc1N", "Potency": "inactive"}
{"smiles": "NC[C@@H]1O[C@@H](O[C@H]2[C@H](O)[C@H](O[C@@H]3O[C@H](CO)[C@@H](O)[C@H](N)[C@@H]3O)[C@@H](N)C[C@H]2N)[C@H](N)C[C@@H]1O", "Potency": "inactive"}
{"smiles": "C=C1c2c(Cl)ccc(O)c2C(O)=C2C(=O)[C@@]3(O)C(O)=C(C(N)=O)C(=O)[C@@H](N(C)C)[C@@H]3[C@@H](O)[C@H]12", "Potency": "inactive"}
{"smiles": "CC[C@H](C)[C@H](N)C1=N[C@H](C(=O)N[C@@H](CC(C)C)C(=O)N[C@@H](CCC(=O)O)C(=O)N[C@@H](C(=O)N[C@H]2CCCCNC(=O)[C@@H](CC(N)=O)NC(=O)[C@@H](CC(=O)O)NC(=O)[C@@H](Cc3cnc[nH]3)NC(=O)[C@@H](Cc3ccccc3)NC(=O)[C@@H]([C@@H](C)CC)NC(=O)[C@@H](CCCN)NC2=O)[C@@H](C)CC)CS1", "note": "({Ileψ(thiazoline)Cys}-LE[d(aIle)]K[dOrn][d(aIle)][dF][dH][dD][dN]; lactam 4-C)", "Potency": "inactive"}
{"smiles": "O=C(N/N=C\\c1ccc([N+](=O)[O-])o1)c1ccc(O)cc1", "Potency": "5.1 µM (active)"}
{"smiles": "CCOC(=O)O[C@@H](C)OC(=O)[C@@H]1N2C(=O)[C@@H](NC(=O)[C@@H](N)c3ccccc3)[C@H]2SC1(C)C", "Potency": "inactive"}
{"smiles": "Cc1cccc(CN2CCN([C@@H](c3ccccc3)c3ccc(Cl)cc3)CC2)c1", "Potency": "inactive"}
{"smiles": "Cc1ccsc1/C=C\\C1=NCCCN1C", "Potency": "inactive"}
{"smiles": "O=C(O)COCCN1CCN([C@@H](c2ccccc2)c2ccc(Cl)cc2)CC1", "Potency": "inactive"}
{"smiles": "C#C[C@]1(O)CC[C@@H]2[C@H]3CCC4=CCCC[C@@H]4[C@@H]3CC[C@@]21C", "Potency": "inactive"}
{"smiles": "CC1(C)[C@@H](OC(=O)CCC(=O)O)CC[C@@]2(C)[C@H]1CC[C@@]1(C)[C@H]2C(=O)C=C2[C@H]3C[C@](C)(C(=O)O)CC[C@]3(C)CC[C@@]21C", "Potency": "inactive"}
{"smiles": "C[C@H](CCC(=O)O)[C@H]1CC[C@@H]2[C@@H]3[C@@H](O)C[C@H]4C[C@@H](O)CC[C@@]4(C)[C@H]3CC[C@@]21C", "Potency": "inactive"}
